# Screens: PubChem, National Center for Advancing Translational Sciences (NCATS)
# Hits are enriched below; roughly 8.3% of the tested compounds scored in any of these assays.
# MCF10A rereplic – A quantitative high throughput screen for small molecules that induce DNA re-replication in MCF 10a normal breast cells | Potency, µM (highest dose often 46.1 µM), for inactives: top-dose activity, positive = re-replication, usual class: activators | MCF 10A DNA re-replication, Hoechst nuclear intensity, 48 h | actives 2.9% (n = 350,000); further: potency means the concentration at half of the fitted maximal effect; % of control where 0% means no effect; nearly all actives have a fitted effect of over 50% in size
# Chronic BCR inh – qHTS Assay to Find Inhibitors of Chronic Active B-Cell Receptor Signaling; actives 0.05% (n = 340,000); AID 493014, 2011; Potency, µM (doses to about 46.1 µM), for inactives: at the highest dose activity change, negative = inhibition, hits mostly inhibitors; ABC-DLBCL IkBa-CBG/CBR reporter, luminescence ratio, 4 h; active means well fitted inhibition curve with a large enough effect in the signal ratio, with a control signal flat, not every such curve was filed as active; inconclusive means small, poorly fitted or top-dose-only effect, or effect the other way, or a change in a side signal; the % refers to the signal ratio;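 further: potency means the concentration at half of the fitted maximal effect; plate controls were basal doxycycline-induced cells for no effect and cells given 10 µM MG132 for full effect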
#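 Concentration-response series (up to 46 uM) were applied to TMD8 dual-reporter cells for 4 h at 37C with doxycycline. Green/red ratio, after filter-overlap correction, defined %Activity; red signal alone was normalised to basal cells and zero luminescence.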
# RORg inh – qHTS for inhibitors of ROR gamma transcriptional activity | Nuclear receptor ROR-gamma (Mus musculus), P51450 | Drosophila S2 Gal4-RORgamma UAS-luciferase reporter, 20 h | Potency, µM (series often up to 53.6 µM), for inactives: at the top dose activity change, negative = inhibition, actives largely listed as inhibitors | actives 5.4% (n = 310,000); further: potency means the concentration at half of the fitted maximal effect; on the % scale 0 is the no-effect control and ±100 the full control effect; nearly all actives have a fitted effect of over 60% in size
# Target sequence (P51450 whole entry, looked up, the tested form may be a part): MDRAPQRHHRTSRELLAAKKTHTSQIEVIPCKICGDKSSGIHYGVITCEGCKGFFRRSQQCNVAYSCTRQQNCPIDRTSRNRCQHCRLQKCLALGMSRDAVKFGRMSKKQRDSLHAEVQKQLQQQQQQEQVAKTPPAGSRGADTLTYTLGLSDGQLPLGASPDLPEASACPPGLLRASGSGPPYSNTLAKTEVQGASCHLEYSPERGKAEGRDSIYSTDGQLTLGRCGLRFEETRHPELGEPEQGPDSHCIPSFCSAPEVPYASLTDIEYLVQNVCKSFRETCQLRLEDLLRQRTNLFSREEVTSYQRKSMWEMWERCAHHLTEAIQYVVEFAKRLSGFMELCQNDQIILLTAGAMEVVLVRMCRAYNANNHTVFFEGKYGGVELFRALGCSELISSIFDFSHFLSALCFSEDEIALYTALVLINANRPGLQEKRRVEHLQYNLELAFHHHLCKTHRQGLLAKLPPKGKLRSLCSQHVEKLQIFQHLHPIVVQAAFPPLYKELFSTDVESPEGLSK
#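 Read-out: Photinus luciferase luminescence; inhibitors lower reporter signal. Insect Schneider cells with Gal4-ROR gamma fusion under metallothionein promoter, UAS reporter; 700 uM final copper sulfate induction, 20 hr, ambient temperature.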
# SW480 rereplic – A quantitative high throughput screen for small molecules that induce DNA re-replication in SW480 colon adenocarcinoma cells. SW480 DNA re-replication, Hoechst DNA content imaging, 48 h. Potency, µM (top dose mostly 46.1 µM), without a hit: at the top dose re-replication activation, usual class: activators. actives 1.8% (n = 340,000); further: potency means the concentration at half of the fitted maximal effect; % of control where 0% means no effect; nearly all actives have a fitted effect of over 55% in size
#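 Treated cells incubate 48 hr (37 C, 5% CO2), are stained 40 min with Hoechst, and nuclear fluorescence is enumerated; a rise in nuclei with high DNA signal marks re-replication.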
# Gal4-VP16 FLuc – VP16 counterscreen qHTS for inhibitors of ROR gamma transcriptional activity; Drosophila S2 Gal4-VP16 UAS-luciferase, luminescence, 20 h; Potency, µM (series often up to 53.6 µM), inactives show at the top dose activity, negative = inhibition, hits mostly inhibitors; actives 3.5% (n = 310,000); AID 2546, 2010;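 further: Gal4-VP16 expression switched on by copper sulfate through the metallothionein promoter; potency means the concentration at half of the fitted maximal effect; on the % scale 0 is the no-effect control and ±100 the full control effect; nearly all actives have a fitted effect of over 50% in size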
# Giardia killer – Small Molecules that selectively kill Giardia lamblia: qHTS. Giardia lamblia trophozoite viability. activity change, % at 7.66 µM, hits read low. actives 0.15% (n = 340,000). AID 540267, 2011; in the data active means activity change below about -80%; inconclusive means between about -30% and that limit;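 further: parasites exposed to compound for two days anaerobically before the ATP read; on the % scale 0 is the no-effect control and ±100 the full control effect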
#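 Viability, read as ATP luminescence: trophozoites at 100 cells/well, compound added, 48 hrs anaerobic at 37 deg C, then 15-30 min room-temperature development before reading.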
# An asterisk follows results filed as active; ? = inconclusive; nt = no result given; [ ] = another dose, or the depositor's remark. Unless noted, the call rests on the fitted dose curve; in most records, active means well fitted curve in the direction sought with a large enough effect; inconclusive means small, poorly fitted or top-dose-only effect, or another doubt; inactive means no such curve, though single readings can be large; an effect the other way counts as inactive or inconclusive.
SMILES,MCF10A rereplic,Chronic BCR inh,RORg inh,SW480 rereplic,Gal4-VP16 FLuc,Giardia killer
CCCN(CCC)c1c([N+](=O)[O-])cc(C(F)(F)F)cc1[N+](=O)[O-],nt,nt,-5%,nt,-12%,nt
Nc1c(C(=O)NCc2ccco2)c2nc3ccccc3nc2n1Cc1ccccc1,?,?,?,21µM*,17%,8
COC(=O)c1ccc(N2CCN(c3ccccc3)CC2)nc1,12%,?,16%,-6%,?,3
CC/C(=N\NC(=O)c1ccccc1Cl)c1c(O)n(C2CCCCC2)c(=O)[nH]c1=O,20%,?,7.9µM*,1%,13µM*,-19
CCCCCn1c(=O)c(C(=O)Nc2nc3ccccc3[nH]2)c(O)c2ccccc21,?,?,-4%,-5%,5%,42
CCC1CN2CCc3cc(OC)c(OC)cc3C2CC1CC1NCCc2cc(OC)c(OC)cc21 (stereo not given),nt,nt,6.3µM*,nt,7.1µM*,nt
CCC(Cl)[N+](=O)[O-] (stereo not given),nt,nt,2%,nt,-7%,nt
S=C1NC2(CCCCC2)NC12CCCCC2,-1%,-4%,8.9µM*,-1%,?,4
C#CCO,nt,nt,-9%,nt,3%,nt
C=C1C(C)C2C(Cc3ccccc3)NC(=O)C23OC(=O)/C=C/C(O)CCCC(C)C/C=C/C3C1O (stereo not given),6.5µM*,nt,nt,9.2µM*,nt,-19
COC(=O)C12C/C=C\Cc3ccccc3[C@@H]1CNC2=O (stereo not given in full),nt,nt,-17%,nt,-3%,nt
CCn1c(NN=O)nc2ccccc21,5%,?,0.5µM*,?,?,8
CC(C)c1nnc(NC(=O)c2nc(S(=O)(=O)Cc3ccccc3)ncc2Cl)s1,?,?,22µM*,?,11µM*,-20
C=CCn1c(O)c(/C=C2/C=CC=N2)c(=O)[nH]c1=O,30%,-9%,-36%,?,3%,11
CCCSc1ccc2nc(NC(=O)OC)[nH]c2c1,0.73µM*,?,-22%,0.82µM*,-14%,?
CCC1(C)OC(c2ccccc2)=C/C(=C/C=C2C(=O)NC(=O)NC2=O)O1 (stereo not given),21µM*,-13%,-29%,?,4%,6
O=C(c1ccco1)N1CCN(C(=O)c2ccc(COc3ccc(Cl)cc3Cl)o2)CC1,21µM*,nt,nt,-2%,nt,4
CCC1(O)C(=O)OCc2c1cc1n(c2=O)Cc2cc3cc(O)ccc3nc2-1 (stereo not given),?,nt,nt,?,nt,-27
CCCCNS(=O)(=O)c1ccc2nc(SCC(=O)Nc3sccc3C#N)[nH]c2c1,?,?,4%,7%,13µM*,3
C/C=C1\C[N@@+]2(C)CC[C@@]34C(=C(C=O)[C@H]1C[C@H]32)Nc1ccccc14,nt,nt,0%[16.9 µM],nt,6%[17 µM],nt
CC(=O)C1=NOC(CNc2ncc(C(F)(F)F)cc2Cl)C1 (stereo not given),-3%,-4%,?,-4%,-2%,-19
C=CC(=O)OCC(CC)CCCC (stereo not given),nt,nt,0%,nt,-7%,nt
C[C@H]1O[C@H](O[C@H]2[C@H](O)[C@@H](O)[C@@H](O)[C@H](O)[C@@H]2O)[C@@H](N)C[C@@H]1NC(=N)C(=O)O,nt,nt,-16%,nt,-24%,nt
O=C(NN=Cc1ccc(N(CCCl)CCCl)cc1)C(=O)c1c[nH]c2ccccc12,16µM*,nt,nt,?,nt,-12
CC(O)CCl (stereo not given),nt,nt,2%,nt,-7%,nt
SMILES,MCF10A rereplic,Chronic BCR inh,RORg inh,SW480 rereplic,Gal4-VP16 FLuc,Giardia killer
O=C1NC(=O)N(Cc2ccccc2)C(=O)/C1=C/C=C/c1ccco1,4.1µM*,?,?,18µM*,13µM*,-11
FC(F)(F)c1ccccc1CNCCc1c[nH]c2ccccc12,10µM*,2%,-2%,?,6%,12
S=c1[nH]nc(-c2ccc3ccccc3n2)n1-c1ccc2c(c1)OCCO2,-2%,-4%,-4%,-5%,?,-21
C[C@@]12CC(c3ccoc3)OC(=O)C1CC[C@@]1(C)C2C2C=C[C@@]1(O)C(=O)O2 (stereo not given in full),nt,nt,16%,nt,-1%,nt
O=c1[nH]c2sccc2c2ccccc12,nt,nt,3%,nt,-2%,nt
O=C(Nc1ccc(Cl)cc1C(=O)c1ccccc1)c1ccco1,18%,10%,10%,-3%,0%,-4
S=C=NCc1ccccc1,nt,nt,5.6µM*,nt,?,nt
COc1ccc(C(=O)C2CCCN(Cc3ccccn3)C2)c(OC)c1 (stereo not given),6%,-2%,10µM*,-77%,-12%,-3
COc1cc(C)c(C(=O)CC(=O)c2c(C)cc(OC)cc2C)c(C)c1,16µM*,nt,nt,16µM*,nt,8
C[C@H]1CO1,nt,nt,-11%,nt,-4%,nt
O=C(Nc1cccc(C(=O)Nc2cc(C(=O)Nc3ccc([S+](=O)([O-])[O-])c4cc([S+](=O)([O-])[O-])cc(SOOO)c34)ccc2F)c1)Nc1cccc(C(=O)Nc2cc(C(=O)Nc3ccc([S+](=O)([O-])[O-])c4cc([S+](=O)([O-])[O-])cc([S+](=O)([O-])[O-])c34)ccc2F)c1,nt,nt,7%,nt,-3%,nt
COc1ccc(N2C(=O)CS(=O)C(c3ccccc3)C2=O)cc1 (stereo not given),?,?,1.3µM*,14%,-1%[10 µM],19
OC[P+](CO)(CO)CO,nt,nt,-11%,nt,1%,nt
Cc1ccc(N2C(=O)CS(=O)C(c3ccccc3)C2=O)cc1C (stereo not given),?,?,-2%,11%,7%,-12
CN1CCN(c2ccc(NC(=O)c3ccc(-c4ccc(Cl)cc4)o3)cc2)CC1,23µM*,?,-45%,?,?,-16
c1ccc(N=NNc2ccccc2)cc1,nt,nt,18%,nt,5%,nt
